{
  "source": "PubChem BioAssay (EPA / NIEHS)",
  "note": "Records with an inconclusive call do not appear. Active and inactive are the calls of the source. How the source made its calls: active means hit-call score of the fitted dose curve at least 0.9, where 1 is the maximum; inconclusive means response in the unintended direction; inactive means score below 0.9.",
  "data": [
    {"target": "Peroxisome proliferator-activated receptor gamma (Homo sapiens) (UniProt P37231)", "sequence (P37231 whole entry, looked up, the tested form may be a part)": "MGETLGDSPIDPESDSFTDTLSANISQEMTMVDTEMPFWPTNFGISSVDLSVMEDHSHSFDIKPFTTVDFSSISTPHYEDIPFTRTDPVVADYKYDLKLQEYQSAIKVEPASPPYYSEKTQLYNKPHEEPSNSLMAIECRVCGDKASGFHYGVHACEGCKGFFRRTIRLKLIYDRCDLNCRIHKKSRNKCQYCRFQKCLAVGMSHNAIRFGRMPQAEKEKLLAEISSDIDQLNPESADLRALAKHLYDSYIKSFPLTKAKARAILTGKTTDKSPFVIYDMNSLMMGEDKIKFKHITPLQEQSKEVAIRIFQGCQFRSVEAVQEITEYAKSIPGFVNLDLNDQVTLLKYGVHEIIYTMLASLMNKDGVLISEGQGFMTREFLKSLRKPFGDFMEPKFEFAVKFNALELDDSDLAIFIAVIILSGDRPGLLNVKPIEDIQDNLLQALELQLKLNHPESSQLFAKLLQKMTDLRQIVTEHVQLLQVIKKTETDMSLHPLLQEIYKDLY", "experiment": "ATG_PPARg_TRANS: Attagene TRANS-FACTORIAL HepG2 Assay for human Peroxisome Proliferator-activated Receptor-gamma (PPARg) (AID 2283007)", "how_it_was_run": "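After 24 h of chemical exposure, transfected HepG2 cells carrying PPARγ-Gal4 chimera reporter constructs are lysed for RNA. Reporter transcripts are measured by RT-PCR and capillary electrophoresis with fluorescent labelling, and gain of signal is fitted versus DMSO.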", "values": [
      {"compound": "CC1=C(C)S(=O)(=O)CCS1(=O)=O", "AC50": "77.8 µM (active)"},
      {"compound": "C#CC(O)C(CC)CCCC", "note": "(stereo not given)", "AC50": "59.2 µM (active)"},
      {"compound": "Cc1cn([C@H]2C=C[C@@H](CO)O2)c(=O)[nH]c1=O", "outcome": "inactive"},
      {"compound": "S=c1[nH]c2ccccc2s1", "AC50": "9.31 µM (active)"},
      {"compound": "CC(N)=O", "outcome": "inactive"},
      {"compound": "NCCOCCOCCN", "outcome": "inactive"},
      {"compound": "OCC(CO)n1cnc(-c2ccc(F)cc2)c1-c1ccnc(Oc2ccccc2)n1", "outcome": "inactive"},
      {"compound": "Cc1occc(=O)c1O", "outcome": "inactive"},
      {"compound": "O=C(NS(=O)(=O)/C=C/c1cccs1)c1ccc(F)cc1Br", "AC50": "21.6 µM (active)"},
      {"compound": "CSc1ccc(Oc2ccc(S(N)(=O)=O)cc2CN(C)C)cc1C", "outcome": "inactive"},
      {"compound": "CCCCCCCCCCCCCCOS(=O)(=O)O", "AC50": "11.1 µM (active)"},
      {"compound": "CN(C)CCCN(C)CCCN(C)C", "outcome": "inactive"},
      {"compound": "CCCCc1nc2cccnc2n1Cc1ccc(-c2ccccc2-c2nnn[nH]2)cc1", "AC50": "4.39 µM (active)"},
      {"compound": "C/C=C/C=C/C(=O)O", "outcome": "inactive"},
      {"compound": "Cn1cnc2c1c(=O)[nH]c(=O)n2C", "outcome": "inactive"},
      {"compound": "C=CCc1ccc(OC)c(OC)c1", "outcome": "inactive"},
      {"compound": "CS(=O)(=O)c1ccc([C@@H](C[C@H]2CCC(=O)C2)C(=O)Nc2cnccn2)cc1Cl", "outcome": "inactive"},
      {"compound": "CC(=O)S[C@H](C(=O)N[C@H]1Cc2ccccc2[C@H]2CCC[C@@H](C(=O)O)N2C1=O)C(C)C", "outcome": "inactive"}
    ]},
    {"target": "Nuclear receptor subfamily 1 group I member 2 (Homo sapiens) (UniProt O75469)", "sequence (O75469 whole entry, looked up, the tested form may be a part)": "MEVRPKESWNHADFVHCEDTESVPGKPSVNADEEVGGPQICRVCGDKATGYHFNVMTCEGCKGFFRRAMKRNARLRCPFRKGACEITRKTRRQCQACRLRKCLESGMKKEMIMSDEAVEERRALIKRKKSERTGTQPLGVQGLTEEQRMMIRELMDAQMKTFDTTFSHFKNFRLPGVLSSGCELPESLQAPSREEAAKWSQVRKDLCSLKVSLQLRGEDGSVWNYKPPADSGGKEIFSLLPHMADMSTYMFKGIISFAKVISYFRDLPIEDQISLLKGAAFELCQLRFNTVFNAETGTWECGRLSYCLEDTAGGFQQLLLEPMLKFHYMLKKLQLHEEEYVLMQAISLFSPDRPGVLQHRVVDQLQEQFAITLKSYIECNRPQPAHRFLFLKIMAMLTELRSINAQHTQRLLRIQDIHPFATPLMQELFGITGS", "experiment": "ATG_PXR_TRANS: Attagene TRANS-FACTORIAL HepG2 Assay for human Pregnane X Receptor (PXR) (AID 2283008)", "how_it_was_run": "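Trans-factorial format: exogenous NR-Gal4 fusion activity, not endogenous factor, in transfected human HepG2 liver cells. After 24 h dosing, RNA isolated, reverse-transcribed, amplified and resolved by capillary electrophoresis; induction scored versus DMSO.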", "values": [
      {"compound": "CC1=C(C)S(=O)(=O)CCS1(=O)=O", "outcome": "inactive"},
      {"compound": "C#CC(O)C(CC)CCCC", "note": "(stereo not given)", "AC50": "25.5 µM (active)"},
      {"compound": "COC(=O)CCC(=O)OC", "outcome": "inactive"},
      {"compound": "S=c1[nH]c2ccccc2s1", "AC50": "31.5 µM (active)"},
      {"compound": "NCCOCCOCCN", "outcome": "inactive"},
      {"compound": "OCC(CO)n1cnc(-c2ccc(F)cc2)c1-c1ccnc(Oc2ccccc2)n1", "AC50": "6.83 µM (active)"},
      {"compound": "O=C(NS(=O)(=O)/C=C/c1cccs1)c1ccc(F)cc1Br", "AC50": "11.4 µM (active)"},
      {"compound": "CCCCC(CC)CO", "note": "(stereo not given)", "outcome": "inactive"},
      {"compound": "CSc1ccc(Oc2ccc(S(N)(=O)=O)cc2CN(C)C)cc1C", "AC50": "2.31 µM (active)"},
      {"compound": "CCCC(=O)O", "outcome": "inactive"},
      {"compound": "CN(C)CCCN(C)CCCN(C)C", "outcome": "inactive"},
      {"compound": "CCCCc1nc2cccnc2n1Cc1ccc(-c2ccccc2-c2nnn[nH]2)cc1", "AC50": "27.4 µM (active)"},
      {"compound": "CCCCCCCC(=O)OC", "outcome": "inactive"},
      {"compound": "C/C=C/C=C/C(=O)O", "outcome": "inactive"},
      {"compound": "CCCC[C@H]1CN(CC2CCOCC2)C(=O)OC12CCN(C1(C)CCN(C(=O)c3c(C)ncnc3C)CC1)CC2", "outcome": "inactive"},
      {"compound": "Cn1cnc2c1c(=O)[nH]c(=O)n2C", "outcome": "inactive"},
      {"compound": "CC(=O)O", "outcome": "inactive"},
      {"compound": "CCCCC(CC)COC(=O)CCCCCCCC(=O)OCC(CC)CCCC", "note": "(stereo not given)", "outcome": "inactive"},
      {"compound": "CC(=O)CC(c1ccccc1)c1c(O)c2ccccc2oc1=O", "note": "(stereo not given)", "outcome": "inactive"},
      {"compound": "C=CCc1ccc(OC)c(OC)c1", "AC50": "28.8 µM (active)"},
      {"compound": "CS(=O)(=O)c1ccc([C@@H](C[C@H]2CCC(=O)C2)C(=O)Nc2cnccn2)cc1Cl", "outcome": "inactive"},
      {"compound": "CC(=O)S[C@H](C(=O)N[C@H]1Cc2ccccc2[C@H]2CCC[C@@H](C(=O)O)N2C1=O)C(C)C", "outcome": "inactive"}
    ]}
  ]
}
